# Test results: PubChem BioAssay (Tox21)
# Calls of active or inactive are those of the source. Calls come from the whole dose curve; as a rule, active = well fitted curve in the direction sought with a large enough effect in the repeat runs; inconclusive = weak or mixed curves; inactive = flat fitted curve, though single readings scatter.
# Experiment: qHTS assay to test for compound auto fluorescence at 460 nm (blue) in HEK293 cell free culture (AID 720681)
# Settings: cell-free medium, autofluorescence 405/460 nm (blue); series mostly up to 91.3 µM; fluorescence, % of fluorescent control: at the top concentration
# Outline: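 Compounds were added to cell-free DMEM with 10% FBS and fluorescence read directly. The blue channel used 405 nm excitation and 460 nm emission, with triamterene as the reference fluorophore.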
# % is set by controls: 0 for no effect and ±100 for the full control effect.
Compound,"fluorescence, % of fluorescent control",outcome
CCc1ccccc1N,0.0557% (inactive),–
Cc1cccc(C)c1NC1=NCCCS1,0.837% [at 46 µM] (inactive),–
C[CH2][Hg][S]c1ccccc1C(=O)O,–,inactive
CC1(C)[C@H](C(=O)O[C@H](C#N)c2cccc(Oc3ccccc3)c2)[C@@H]1C=C(Br)Br,–,inactive
[Cl-].[Cl-].[Hg+2],–,inactive
CN1C(=O)CN=C(c2ccccc2)c2cc([N+](=O)[O-])ccc21,-0.169% [at 46 µM] (inactive),–
C=CCN1C[C@H](C)N([C@H](c2ccc(C(=O)N(CC)CC)cc2)c2cccc(OC)c2)C[C@H]1C,-0.106% [at 46 µM] (inactive),–
C=C(C)C(=O)OCCCCOC(=O)C(=C)C,0.0028% (inactive),–
CCCCCBr,0.135% [at 95.7 µM] (inactive),–
Nc1ccccc1C(=O)OCCc1ccccc1,–,inactive
O=C(O)C(O)C(O)C(=O)O (stereo not drawn),-0.0563% (inactive),–
CC(C)(C)N(NC(=O)c1ccc(Cl)cc1)C(=O)c1ccccc1,0.0763% (inactive),–
COP(=O)(OC)OC(Br)C(Cl)(Cl)Br (stereo not drawn),–,inactive
Cc1ncc(C[n+]2csc(CCO)c2C)c(N)n1,–,inactive
Nc1ccc2c(c1)Cc1ccccc1-2,0.0984% (inactive),–
CCC(C)(C)O,-0.0353% (inactive),–
CCC1(CCC(C)C)C(=O)NC(=O)NC1=O,0.0343% (inactive),–
O=C1NC(=O)C(=O)C(=O)N1,0.0772% [at 95.7 µM] (inactive),–
CC(=O)NNc1ccccc1,0.0604% (inactive),–
Clc1ccccc1,0.0418% (inactive),–
NNCCO,-0.0211% (inactive),–
CCOP(=S)(OCC)Oc1ccc(S(C)=O)cc1 (stereo not drawn),0.0826% (inactive),–
O=C(NC(=O)c1cc(F)c(F)cc1Cl)Nc1cc(F)ccc1N1CCC(C(=O)O)CC1,0.0246% [at 46 µM] (inactive),–
Nc1c(Br)cc(Br)c2c1C(=O)c1ccccc1C2=O,-0.168% [at 18.6 µM] (inactive),–
O=C(O)CCCOc1ccc(Cl)cc1Cl,–,inactive
CC(C)c1ccc(NC(=O)N(C)C)cc1,-0.0696% (inactive),–
CC(=O)OC(c1ccccc1)C(Cl)(Cl)Cl (stereo not drawn),-0.256% (inactive),–
c1ccc2sc(SNC3CCCCC3)nc2c1,–,inactive
NCCc1cc(O)c(O)cc1O,0.833% [at 46 µM] (inactive),–
O=[N+]([O-])c1cc(Cl)c(Cl)cc1Cl,-0.183% (inactive),–

# Experiment: qHTS assay to test for compound auto fluorescence at 535 nm (green) in HEK293 cell free culture (AID 720682)
# Settings: cell-free medium, green autofluorescence 485/535 nm, active compounds read high; series mostly up to 91.3 µM; activity change: at the top concentration
# Outline: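 DMEM + 10% FBS, cell-free; cpd or DMSO pinned in; Ex485/Em535 read; output as fluorescein-equivalent signal.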
Compound,activity change,outcome
Cc1cccc(C)c1NC1=NCCCS1,-0.0126% [at 46 µM] (inactive),–
CC1(C)[C@H](C(=O)O[C@H](C#N)c2cccc(Oc3ccccc3)c2)[C@@H]1C=C(Br)Br,–,inactive
[Cl-].[Cl-].[Hg+2],–,inactive
CN1C(=O)CN=C(c2ccccc2)c2cc([N+](=O)[O-])ccc21,-0.077% [at 46 µM] (inactive),–
COc1ccc(C(=O)c2c(C)n(CCN3CCOCC3)c3ccccc23)cc1,-0.0837% [at 46 µM] (inactive),–
CCCCCBr,0.0302% [at 95.7 µM] (inactive),–
CC(C)[C@@H](C(=O)O[C@@H](C#N)c1cccc(Oc2ccccc2)c1)c1ccc(Cl)cc1,–,inactive
Nc1ccccc1C(=O)OCCc1ccccc1,–,inactive
O=C(O)C(O)C(O)C(=O)O (stereo not drawn),-0.0638% (inactive),–
CC(C)(C)N(NC(=O)c1ccc(Cl)cc1)C(=O)c1ccccc1,-0.0016% (inactive),–
COP(=O)(OC)OC(Br)C(Cl)(Cl)Br (stereo not drawn),–,inactive
Cc1ncc(C[n+]2csc(CCO)c2C)c(N)n1,–,inactive
Nc1ccc2c(c1)Cc1ccccc1-2,-0.0201% (inactive),–
CCC(C)(C)O,-0.0867% (inactive),–
CN1CC[C@]23c4c5ccc(O)c4O[C@H]2[C@@H](O)C=C[C@H]3[C@H]1C5,-0.0177% (inactive),–
NP(N)(=O)NC(=O)c1ccc(F)cc1,-0.0239% [at 46 µM] (inactive),–
CN(C)c1ccc(N=O)cc1,–,inactive
C[Si](Cn1cncn1)(c1ccc(F)cc1)c1ccc(F)cc1,–,inactive
